The whole screen tested about 410,000 compounds, of which about 18,000 (4.4%) were called active. Another 7% or so got no clear call; they are omitted. Rule as the data show it: active = activity change below about -60%; inconclusive = no clear call, values can overlap the other calls; inactive = above about -39%. The entries come from a sample that favours actives as a whole.
% is scaled to controls: 0 for no effect and ±100 for the full control effect.

The assay in a line: qHTS Assay for inhibitors of the human cytomegalovirus (HCMV). The settings on record: HFF cells, HCMV-luciferase reporter, 72 h; at 57.5 µM; hits give low values. In short, it runs like this: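 Screen run at 2 compound doses on HFFs infected with reporter HCMV, MOI 1 PFU/cell. Luciferase activity from cell lysates at 72 h post infection gave inhibition relative to buffer-only and Salinomycin wells.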
A general note: In qHTS, concentration-response curves come from the screen itself.
With `CC1(C(=O)Nc2ccc3c(c2)OCCO3)CCN1C(=O)Cc1cc(F)ccc1F` (centres undefined), the activity change, negative = inhibition is 20.3% (inactive).
For `CCN1CCN(c2ncnc3c2cnn3-c2ccc(C)c(C)c2)CC1`, the activity change, negative = inhibition is -1.25% (inactive).
Next, `COCCN1C2=C(COC(C)(C)C2)C(=S)NC1c1ccccc1` (centres undefined): 5.54% (inactive); `COC(=O)CC1=NN(c2nc(C)cc(C)n2)C(=O)C1`: -72.6% (active).
In the case of `Cc1cccc2cc(CN(Cc3nnnn3Cc3ccccc3)C3CCCC3)c(=O)[nH]c12`, the activity change, negative = inhibition is -5.56% (inactive).
Regarding `CCOC(=O)c1ccc(NC(=O)CCn2cnnn2)cc1`, the activity change, negative = inhibition was 20.5% (inactive).
On to `Cc1ccc(C(CNC(=O)Nc2ccccc2)N2CCN(C)CC2)cc1` (centres undefined), for which the activity change, negative = inhibition is -29.6% (inactive).
Consider `CSc1ccc(Cl)c(C(=O)OCC(=O)N2CC(C)OC(C)C2)c1` (centres undefined), for which the activity change, negative = inhibition was -9.66% (inactive).
With `Cc1nn(C)cc1/C=C1\CCC/C(=C\c2cn(C)nc2C)C1=O`, the activity change, negative = inhibition is -22.6% (inactive).
For `O=c1c2ccccc2ncn1CCc1ccncc1`, the activity change, negative = inhibition was 16.6% (inactive).
With `CN(c1ccc2nc3ccccc3c(=O)n2n1)C1CCCCC1`, the activity change, negative = inhibition is -90% (active).
For the compound `COc1ccc(CCNC(=O)CCCCn2c(=O)c3ccccc3n(Cc3ccccc3)c2=O)cc1OC`, the activity change, negative = inhibition was -9.1% (inactive).
In the case of `CCCCCn1c(CCNC(=O)c2ccc(F)cc2)nc2ccccc21`, the activity change, negative = inhibition is -18.8% (inactive).
Regarding `CSc1ncc(Cl)c(C(=O)Nc2ccc(S(=O)(=O)N3CCCC(C)C3)cc2)n1` (centres undefined), the activity change, negative = inhibition is -86% (active).
In the case of `CCC1(CC)NC(=O)N(CC(=O)OCC(=O)NC(=O)c2ccccc2)C1=O`, the activity change, negative = inhibition was -39.9% (inactive).
On to `CCc1ccc2c(c1)NC(=O)C2(C)Cc1ccc(OC(F)(F)F)cc1` (centres undefined), for which the activity change, negative = inhibition was -75.3% (active).
With `COc1ccc(Cn2c(-c3ccc(Cl)cc3)c[n+]3ccccc23)cc1`, the activity change, negative = inhibition was -95.3% (active).
Turning to `CC(=O)c1ccc(NC(=O)COc2ccccc2-c2nc(-c3ccccc3)no2)cc1`, the activity change, negative = inhibition is 13.9% (inactive).
Regarding `CCOc1ccc(NC(=O)CN(C)C(=O)c2c(C)noc2C)cc1OCC`, the activity change, negative = inhibition is -5.36% (inactive).
Turning to `COc1ccc(S(=O)(=O)c2c(Nc3cccc(Cl)c3)sc(C(=O)c3ccccc3)c2N)cc1`, the activity change, negative = inhibition is 20.4% (inactive).
With `CC(C)CC(=O)NCC(c1ccc2c(c1)OCO2)N1CCN(c2ccc(F)cc2)CC1` (centres undefined), the activity change, negative = inhibition is 1.29% (inactive).
Next, `CCNC(=O)CC1C(=O)N(c2ccc(F)cc2)C(=O)N1Cc1ccc(C)cc1` (centres undefined): -4.44% (inactive); `Fc1ccccc1N=C1Nc2cccc3cccc1c23`: -68.6% (active).
Turning to `CCOc1ccccc1NC(=O)Cn1c(=O)n(Cc2ccccc2)c(=O)c2c(C)c(C(=O)N(C)C)sc21`, the activity change, negative = inhibition was -19.6% (inactive).
